Measured values taken from PubChem BioAssay (EPA / NIEHS).
Calls of active or inactive are those of the source. How the source made its calls: active means hit-call score of the fitted dose curve at least 0.9, where 1 is the maximum; inactive means score below 0.9.

read-out: matrix metalloproteinase-3 (MMP3), MMP3 (gene 4314); test: LTEA_HepaRG_MMP3: Life Technologies and Expression Analysis (LTEA) Assay for matrix metalloproteinase-3 (MMP3) using HepaRG (AID 2283519); conditions: mRNA level, 48 h; actives raise or lower the signal
Method: LTEA_HepaRG is a cell based, multiplexed-readout assay that uses HepaRG, a human liver cell line, with measurements taken at 48 hours after chemical dosing on a 96-well plate.LTEA_HepaRG_MMP3 is one of 102 assay component(s) measured in the LTEA HepaRG cell culture assay. It is a marker of Fibrosis.Data from the assay component LTEA_HepaRG_MMP3 was analyzed into 1 endpoint. This assay endpoint, LTEA_HepaRG_MMP3, was analyzed with bidirectional fitting relative to DMSO as the negative control and baseline of activity. Using a type of inducible reporter, measures of mRNA induction for gain or loss-of-signal activity can be used to understand regulation of transcription factor activity. To generalize the intended target to other relatable targets, this assay endpoint is annotated to the protease intended target family, where the subfamily is matrix metalloproteinase.
A total of 1060 chemcials from the ToxCast library were tested in eight-point concentration-response experiments. Cell culture and cytotoxicity assays were conducted at Thermo Fisher Scientific's Custom Services facility (Madison, WI). A single lot of human HepaRG cells (Thermo Fisher Scientific, Frederick, MD) was used for the cell culture experiments. 96-well format collagen type I coated plates of human HepaRG cells were prepared using established methods. Briefly, cryopreserved HepaRG cells were thawed, plated at a density of approximately 100,000 cells/well in HepaRG Thaw, Plate, and General Purpose media (HPRG770, Thermo Fisher Scientific), and incubated for 48 hours. 0.5% DMSO was selected as vehicle control to balance the requisite need of DMSO in HepaRG cultures to maintain differentiation (for example, baseline metabolism, proportions of hepatocytes vs. cholangiocytes), while enabling further hepatic receptor pathway activation (for example, PXR and CAR) in response to chemical exposure. 48 hours after plating, the culture medium was replaced with HepaRG Serum-Free Incudtion Media. Cells were exposed to each test chemical in duplicate and maintained in CO2 incubators for another 48 hours. Chemical plates were thawed to room temperature and 200x concentrations of treatment groups were prepared. 8-point conentration-reponse curves were made with the highest exposure at 100 uM, followed by half-log dilutions, all in 0.5% DMSO. Each test plate contained variouse controls, induction positive controls (1mM phenobarbital), cytotoxicity positive controls ([…] aflatoxin B1), vehicle controls (0.5% DMSO), and total lysis controls (0.5% DMSO). Cell morphology images were taken using an Essen IncuCyte FLR automated microscope, with six 96-well plates imaged in about 24 minutes. Images were captured and exported and JPEG files. Spent culture media was transfered to black-well plates for the LDH assay, and remaining media was sorted at -80 C for later use. Cells were treated with RLT buffer and frozen until shipped for gene expression analysis. Total RNA was isolated from the cell suspension in 75 uL of Buffer RLT (Qiagen, Germantown, MD 20874) by Quintiles/Expression Analysis (Durham, NC) using a custom isolation procedure. Total RNA from each plate well was transferred to a preamplification plate. Fluidigm's 96.96 Dynamic ArrayTM (Fluidigm, Amsterdam, the Netherlands) technology was used for gene expression analyses by quantitative reverse transcription polymerase chain reaction (qRT-PCR, performed by Quintiles/Expression Analysis, Durham, NC)89. Standard TaqManTM Assays (Applied Biosystems/ThermoFisher Scientific, Foster City, CA) were used to assess the expression of 93 genes selected based on their selectivity and sensitivity to important hepatic receptors known to be modulated by environmental chemicals; importance in human hepatocyte functionality; and hepatotoxicity. […]

AC50, active:
COc1ccc(C(=O)Nc2nc3ccccc3c(NCc3ccccc3)c2C#N)cc1 9.92 µM
CS(=O)(=O)c1ccc([C@@H](C[C@H]2CCC(=O)C2)C(=O)Nc2cnccn2)cc1Cl 1.16 µM
CC(C)(O)c1ccc(CNC(=O)c2cccnc2Oc2ccc(F)cc2)cc1 73.2 µM
O=C(N[C@@H](c1ccccc1)[C@@H]1CCCCN1)c1cccc(C(F)(F)F)c1Cl 87.1 µM
CC(C)OC(=O)C(C)(C)Oc1ccc(C(=O)c2ccc(Cl)cc2)cc1 0.0439 µM
COc1ccc(OC(F)(F)F)cc1CN[C@H]1CCCN[C@H]1c1ccccc1 80.2 µM

outcome, inactive:
c1ccc2occc2c1
CCCCC(CC)COC(=O)CCCCCCCC(=O)OCC(CC)CCCC (stereo not given)
O=Cc1ccccc1C=O
CC(=O)CC(c1ccccc1)c1c(O)c2ccccc2oc1=O (stereo not given)
O=C(Oc1ccccc1)c1cccc(C(=O)Oc2ccccc2)c1
Oc1ccccc1O
CC(C)c1cccc(C(C)C)c1NC(=O)NS(=O)(=O)c1cc(C(C)(C)O)co1
CCCCCCCC(=O)OC
CC(=O)[C@@]1(O)CC[C@H]2[C@@H]3CCC4=CC(=O)CC[C@]4(C)[C@H]3CC[C@@]21C
O=C1c2c(O)cccc2Cc2cccc(O)c21
CN(C)C(=O)NC1(c2ccccc2)CCN(CC[C@@]2(c3ccc(F)c(F)c3)CN(C(=O)c3ccccc3)CCO2)CC1
Nc1nc(=S)c2[nH]cnc2[nH]1
O=C1OC(c2ccc(O)cc2)(c2ccc(O)cc2)c2ccccc21
O=[Si]=O
O=NO
CC(C)c1cccc(C(C)C)c1
O=C(O)CC(O)(CC(=O)O)C(=O)O
CCCCC(CC)COP(=O)(OCC(CC)CCCC)OCC(CC)CCCC (stereo not given)
CCCCCCCCCCCCCCCCO
NC(=Nc1ccccc1)Nc1ccccc1
CCCCCCC(CCCCCCCCCCC(=O)OCC(COC(C)=O)OC(C)=O)OC(C)=O (stereo not given)
Oc1ccc(O)cc1
Cc1ccc(-c2cc(C(F)(F)F)nn2-c2ccc(S(N)(=O)=O)cc2)cc1
NC=O
C=CCCCCCCCCCCCC
CCCCCCCCCC[N+](C)(C)[O-]
N[C@@H](Cc1c[nH]c2ccccc12)C(=O)O
Cc1occc(=O)c1O
CSc1ccc(Oc2ccc(S(N)(=O)=O)cc2CN(C)C)cc1C
O=C1NC(=O)C(c2ccccc2)(c2ccccc2)N1
CCCCCCCCCCCCCCOS(=O)(=O)O
NC1CCCCC1
CC(C)(C)c1ccccc1
COC(=O)CCC(=O)OC
